Experimental data published in PubChem BioAssay AID602 (SRMLSC, 2007).
Among all 85,000 compounds or so, about 35 (0.04%) were called active.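 Rule for the calls: active = viability drop by adding the cancer drug above about 55%, with treated viability meeting a 40% cutoff (limit read from the data); inactive = the rest, inconclusive results apart.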 Many of the other results were omitted from the sample, so actives are more common in it than they were.

Test: MRP1 drug-resistance reversers in H69AR cells – cell-based, doxorubicin co-treatment, primary screen (AID 602);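 for differential viability (reversal): larger differential means the compound sensitizes cells more to doxorubicin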
Conditions: CellTiter-Glo, 72 h, at 10 µM; for differential viability (reversal): stronger effect = higher value
[1] = H69AR cells + 2 uM doxorubicin, measured here: viability with 2 uM doxorubicin, stronger effect = lower value
[2] = H69AR cells, measured here: cytotoxicity without doxorubicin

With `CSC1=NP(=S)(SC)N(C)c2nc3n(c21)CCC3` (stereo not given) the differential viability (reversal) (H69AR cells + 2 uM doxorubicin) was 57.9% (active), the viability [1] was 27.2% and the viability [2] was 85.1%.

With `CCOc1ccc(CN(CCCl)CCCl)cc1C(=O)OC` the differential viability (reversal) (H69AR cells + 2 uM doxorubicin) was -29% (inactive), the viability [1] was 83.1% and the viability [2] was 54.1%.

For `Cn1c(O)c(C=NCCN2CCNCC2)c(=O)n(C)c1=O`, the differential viability (reversal) (H69AR cells + 2 uM doxorubicin) was 8.13% (inactive), the viability [1] was 85.1% and the viability [2] was 93.2%.

For `CC(=O)NC(=O)NC(C)Cc1ccccc1` (stereo not given), the differential viability (reversal) (H69AR cells + 2 uM doxorubicin) was -9.72% (inactive), the viability [1] was 96.7% and the viability [2] was 87%.

For `CCN(N=Nc1nonc1OC)c1nonc1OC`, the differential viability (reversal) (H69AR cells + 2 uM doxorubicin) was 9.43% (inactive), the viability [1] was 86.2% and the viability [2] was 95.7%.
